This passage reports outcome and AC50 results from PubChem BioAssay (EPA / NIEHS).

For assay [1], the target named is Retinoic acid receptor alpha (Homo sapiens) (UniProt P10276). Description: ATG_DR5_RAR_CIS: Attagene CIS-FACTORIAL HepG2 Assay for human Retinoic Acid Receptor Alpha (RARE), DR5 submotif (AID 2282934). The note with it: HepG2 Attagene cis-factorial RARE DR5 reporter, mRNA; actives raise or lower the signal. An outline of the steps: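 Read-out: DR5-driven reporter transcript measured by RT-PCR, 6-FAM primer extension, HpaI digest and capillary electrophoresis. Human HepG2 liver cells carry transiently transfected cis-element reporter constructs; dosing lasts 24 h. Gain or loss of signal fitted against DMSO baseline.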

Assay [2] deals with Myc proto-oncogene protein (Homo sapiens) (UniProt P01106). The assay is described as follows: ATG_Myc_CIS: Attagene CIS-FACTORIAL HepG2 Assay for human Myelocytomatosis (Myc) Proto-Oncogene Transcription Factor (AID 2282990). The note with it: HepG2, Attagene cis-reporter transcription factor activity; actives raise or lower the signal. The method, boiled down:
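Read-out: fluorescent reporter mRNA fragments resolved by capillary electrophoresis after RT-PCR. Human HepG2 liver cells carried transfected cis-element reporter units and were dosed for 24 h. Gain or loss of signal fitted relative to DMSO baseline.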

A short description of assay [3]: CCTE_Shafer_MEA_acute_spike_number: CCTE's Neural Acute Assay for Total Number of Spikes, Shafer Lab (AID 2284008).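 As to AC50: curve fitted for decrease in spike count so AC50 reflects inhibitors.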 The method, boiled down:
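Read-out is the total spike count over 40 min, expressed as percent change from each well's own pre-treatment baseline and fitted in the loss direction against DMSO. Rat cortical neurons were exposed at 0.03-40 uM on DIV 13 or 15.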

Assay [4] in a line: CCTE_Shafer_MEA_acute_burst_number: CCTE's Neural Acute Assay for Single-Electrode Bursts, Shafer Lab (AID 2284013). The method, boiled down:
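Percent change in single-electrode burst number per well, from 40-min recordings taken before and after adding compound (0.03-40 uM) to primary rat cortical neurons on MEA plates at DIV 13 or 15, 37 C.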

Assay [5] in a line: CCTE_Shafer_MEA_acute_burst_duration_mean: CCTE's Neural Acute Assay for Mean Burst Duration, Shafer Lab (AID 2284014).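 Also: hits are decreases in mean burst duration relative to DMSO controls.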 An outline of the steps: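 Rat cortical cultures, DIV 13/15; 40 min baseline, then 40 min with compound (0.03-40 uM), 37 C. Spikes: 300-5000 Hz band-pass, 8x rms threshold. Read-out: % change in mean single-electrode burst duration, DMSO-referenced, loss direction.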

Assay [6] is described as follows: CCTE_Shafer_MEA_acute_per_burst_spike_number_mean: CCTE's Neural Acute Assay for Average Number of Spikes Per Burst, Shafer Lab (AID 2284015).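 Also: hits are decreases in mean spikes per burst versus baseline.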 An outline of the steps:
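Read-out: percent change in mean spikes per burst, each well's post-exposure 40-min recording versus its own 40-min baseline. Rat cortical cultures, DIV 13 or 15, compounds 0.03-40 uM; DMSO is negative control, loss-of-signal fitting.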

Assay [7] in a line: CCTE_Shafer_MEA_acute_interburst_interval_mean: CCTE's Neural Acute Assay for Mean Interburst Interval, Shafer Lab (AID 2284016).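 Also: percent change of mean interburst interval versus each well's own pre-dose baseline; curves fitted for decrease in interburst interval relative to DMSO.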 The method, boiled down: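 Rat cortical cultures, DIV 13/15; 20 min equilibration, 40 min baseline, compound 0.03-40 uM, 40 min re-recording, 37 C. Spikes detected at 8x rms noise (300-5000 Hz band-pass). Endpoint: % change in interburst interval, fitted in loss direction vs DMSO.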

Assay [8] is described as follows: CCTE_Shafer_MEA_acute_burst_percentage_mean: CCTE's Neural Acute Assay for Percentage of Spikes in a Burst, Shafer Lab (AID 2284017).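 As to AC50: curve fitted for loss of signal so potency reflects decreased burst percentage.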 The method, boiled down:
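Rat cortical cultures, DIV 13/15, 37 C. Spikes detected at 8x rms noise (300-5000 Hz band-pass). Burst spikes/total spikes averaged across electrodes per well; % change post- vs pre-treatment (40 min each), loss-of-signal fit vs DMSO.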

Assay [9] can be described thus: CCTE_Shafer_MEA_acute_burst_percentage_std: CCTE's Neural Acute Assay for Standard Deviation of Burst Percentage, Shafer Lab (AID 2284018).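 Also: fitted in the negative direction so actives lower burst percentage SD.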 An outline of the steps:
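Rat primary cortical neurons on 48-well MEAs, DIV 13 or 15, 37 C. 40-min baseline then 40-min recording with compound (0.03-40 uM); well-level SD of per-electrode burst spike percentage, expressed as percent change from baseline.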

A short description of assay [10]: CCTE_Shafer_MEA_acute_per_network_burst_spike_number_mean: CCTE's Neural Acute Assay for Average Number of Spikes in a Network Burst, Shafer Lab (AID 2284019). The method, boiled down: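 Rat cortical cultures, DIV 13/15; spike threshold 8x rms noise, 300-5000 Hz band-pass, 12.5 kHz sampling; wells need >/= 10 active electrodes. Compound 0.03-40 uM, 40 min, 37 C; % change vs own baseline, DMSO negative control.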

The nature of assay [11]: CCTE_Shafer_MEA_acute_per_network_burst_spike_number_std: CCTE's Neural Acute Assay for Standard Deviation of Number of Spikes in a Network Burst, Shafer Lab (AID 2284020).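 Also: fitted for decrease in spike-number SD versus DMSO so actives lower it.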 The method, boiled down:
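Rat cortical cultures, DIV 13/15, 37 C; 20-min stabilisation, 40-min baseline, compound 0.03-40 uM, 40-min re-record. Spikes detected at 8x rms noise (300-5000 Hz band-pass). Readout: % change from baseline in per-burst spike-number SD.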

A short description of assay [12]: CCTE_Shafer_MEA_acute_per_network_burst_electrodes_number_mean: CCTE's Neural Acute Assay for Mean Number of Electrodes in a Network Burst, Shafer Lab (AID 2284021).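 Also: curves fitted for decreases only so hits reduce electrodes per burst.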 An outline of the steps: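 Primary rat cortical networks, mwMEA, 37 C. 20 min stabilization, 40 min baseline, compound 0.03-40 uM, 40 min re-record. Wells need >=10 active electrodes; percent change per well, negative fitting direction.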

Assay [13] in a line: CCTE_Shafer_MEA_acute_network_burst_percentage: CCTE's Neural Acute Assay for Percentage of Network Bursts, Shafer Lab (AID 2284022).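 Also: curves fitted for loss so actives lower network burst percentage.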 An outline of the steps: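 Readout is the fraction of spikes falling in network bursts, expressed as per-well percent change from a 40-min pre-exposure baseline. Primary rat cortical neurons on MEA were exposed to 0.03-40 uM compound on DIV 13 or 15 and recorded for 40 min at 37 C.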

Assay [14] can be described thus: CCTE_Shafer_MEA_acute_cross_correlation_HWHM: CCTE's Neural Acute Assay for Cross Correlation at Half Width at Half Maximum, Shafer Lab (AID 2284026).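 Also: percent change per well from pre-dose baseline in spike cross-correlogram half width; hits are a decrease in cross-correlogram half width relative to DMSO.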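 As to outcome: spontaneous network firing of rat primary cortical neurons on multiwell microelectrode arrays.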 An outline of the steps:
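Rat cortical neuron cultures on microelectrode arrays were equilibrated 20 min at 37 C, recorded 40 min at baseline, then 40 min after compound addition (0.03-40 uM, ≥3 wells). Spikes were detected at 8x rms noise after 300-5000 Hz band-pass filtering.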

The nature of assay [15]: CCTE_Shafer_MEA_acute_LDH: CCTE's Lactate Dehydrogenase Assay for Cytotoxicity in the Neural Acute Assay, Shafer Lab (AID 2284086; active = hit-call score of the fitted dose curve at least 0.9, where 1 is the maximum;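 also: active means LDH release rises above DMSO vehicle level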). An outline of the steps: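 Medium collected from MEA wells of primary rat cortical cultures (DIV 13 or 15) immediately after 40 min chemical exposure is assayed spectrophotometrically for lactate dehydrogenase activity. Endpoint fitted in positive direction versus DMSO.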

The target in assay [16] is Transcription factor E2F1 (Homo sapiens) (UniProt Q01094). Description: ATG_E2F_CIS: Attagene CIS-FACTORIAL HepG2 Assay for human E2F Transcription Factor 1 (AID 2282935). To be noted: HepG2 Attagene cis-reporter, E2F reporter RNA transcripts; actives raise or lower the signal. The method, boiled down:
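Liver-derived HepG2 cells expressing transfected promoter-driven reporter units received test chemical for 24 hours. Signal gains or losses were fitted bidirectionally against DMSO.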

Assay [17] addresses Retinoic acid receptor RXR-alpha (Homo sapiens) (UniProt P19793). Description: ATG_RXRa_TRANS: Attagene TRANS-FACTORIAL HepG2 Assay for human Retinoid X Receptor alpha (RXRa) (AID 2283012; active = hit-call score of the fitted dose curve at least 0.9, where 1 is the maximum). An outline of the steps: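 Measures exogenous chimeric NR-GAL4 activity in transfected HepG2 liver cells after 24 h of dosing. Induced reporter mRNA was detected by RT-PCR with capillary electrophoresis, and gain of signal was analysed against DMSO.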

The target in assay [18] is Hepatocyte nuclear factor 4-alpha (Homo sapiens) (UniProt P41235). Description: ATG_HNF4a_TRANS: Attagene TRANS-FACTORIAL HepG2 Assay for human Hepatocyte Nuclear Factor 4 alpha (HNF4a) (AID 2282982; active = hit-call score of the fitted dose curve at least 0.9, where 1 is the maximum). The note with it: HepG2 HNF4a transactivation reporter, mRNA readout. An outline of the steps:
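Endpoint reflects transcriptional activation of a GAL4-UAS reporter by an HNF4a-GAL4 chimera in transfected HepG2 cells, 24 h post-dosing. Fluorescence from RT-PCR products separated by capillary electrophoresis; DMSO baseline.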

Assay [19] is described as follows: CCTE_Harrill_HTTr_CellCount_MCF7: CCTE's Cell Proliferation Assessment for the High-Throughput Transcriptomics (HTTr) Platform, Harrill Lab (AID 2284012; active = hit-call score of the fitted dose curve at least 0.9, where 1 is the maximum;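 also: cells exposed to compound for six hours; intended direction is loss of nuclei count meaning fewer cells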). The method, boiled down: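 Cell count served as viability reporter: loss of Hoechst-stained nuclei, counted by high content imaging, marks decreased growth or survival. Exposure was 6 h in MCF-7 cells across eight concentrations, with DMSO as baseline.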

The target of assay [20] is human RAR-related Orphan Receptor gamma (RORg), RORC (gene 6097) (UniProt P51449). The assay is described as follows: ATG_RORg_TRANS: Attagene TRANS-FACTORIAL HepG2 Assay for human RAR-related Orphan Receptor gamma (RORg) (AID 2283011; active = hit-call score of the fitted dose curve at least 0.9, where 1 is the maximum). The method, boiled down: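 First, HepG2 liver cells were transfected with GAL4-UAS-driven reporter constructs and the RORg-Gal4 fusion. Next, they were treated with chemical for 24 h. Finally, reporter mRNA was quantified by RT-PCR and capillary electrophoresis, with upward activity fitted against DMSO.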

Results filed as inconclusive are left out. Activity calls are given as the source filed them. The calls were made as follows, unless noted: active = hit-call score of the fitted dose curve at least 0.9, where 1 is the maximum; inactive = score below 0.9.

As a reminder, the AC50 is the concentration giving half of the maximal activity seen.

Myc proto-oncogene protein (Homo sapiens), sequence (P01106 whole entry, looked up, the tested form may be a part): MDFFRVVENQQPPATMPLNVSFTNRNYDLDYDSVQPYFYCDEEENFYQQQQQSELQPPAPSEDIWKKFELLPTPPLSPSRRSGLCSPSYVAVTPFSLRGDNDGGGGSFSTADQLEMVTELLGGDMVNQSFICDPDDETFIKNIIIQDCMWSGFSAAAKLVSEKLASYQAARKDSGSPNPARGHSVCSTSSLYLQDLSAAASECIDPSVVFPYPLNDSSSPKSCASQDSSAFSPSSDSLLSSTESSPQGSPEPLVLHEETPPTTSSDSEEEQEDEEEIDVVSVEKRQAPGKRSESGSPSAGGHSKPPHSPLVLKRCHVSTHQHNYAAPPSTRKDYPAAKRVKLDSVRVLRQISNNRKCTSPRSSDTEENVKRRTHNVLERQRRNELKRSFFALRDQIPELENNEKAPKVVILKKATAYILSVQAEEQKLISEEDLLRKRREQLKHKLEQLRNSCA
Hepatocyte nuclear factor 4-alpha (Homo sapiens), sequence (P41235 whole entry, looked up, the tested form may be a part): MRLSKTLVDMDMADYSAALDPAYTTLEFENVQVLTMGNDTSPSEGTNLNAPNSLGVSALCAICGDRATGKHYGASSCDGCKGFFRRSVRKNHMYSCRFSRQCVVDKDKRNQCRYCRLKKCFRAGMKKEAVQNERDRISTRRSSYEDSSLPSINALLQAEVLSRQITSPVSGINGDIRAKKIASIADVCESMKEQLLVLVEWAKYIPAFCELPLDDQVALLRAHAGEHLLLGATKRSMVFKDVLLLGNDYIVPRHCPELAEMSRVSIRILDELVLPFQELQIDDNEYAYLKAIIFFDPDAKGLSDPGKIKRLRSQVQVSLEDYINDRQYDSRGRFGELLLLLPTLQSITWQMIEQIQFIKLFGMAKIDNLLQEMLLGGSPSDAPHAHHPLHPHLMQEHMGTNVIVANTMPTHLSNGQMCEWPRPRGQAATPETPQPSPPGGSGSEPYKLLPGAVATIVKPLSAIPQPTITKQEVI
Transcription factor E2F1 (Homo sapiens), sequence (Q01094 whole entry, looked up): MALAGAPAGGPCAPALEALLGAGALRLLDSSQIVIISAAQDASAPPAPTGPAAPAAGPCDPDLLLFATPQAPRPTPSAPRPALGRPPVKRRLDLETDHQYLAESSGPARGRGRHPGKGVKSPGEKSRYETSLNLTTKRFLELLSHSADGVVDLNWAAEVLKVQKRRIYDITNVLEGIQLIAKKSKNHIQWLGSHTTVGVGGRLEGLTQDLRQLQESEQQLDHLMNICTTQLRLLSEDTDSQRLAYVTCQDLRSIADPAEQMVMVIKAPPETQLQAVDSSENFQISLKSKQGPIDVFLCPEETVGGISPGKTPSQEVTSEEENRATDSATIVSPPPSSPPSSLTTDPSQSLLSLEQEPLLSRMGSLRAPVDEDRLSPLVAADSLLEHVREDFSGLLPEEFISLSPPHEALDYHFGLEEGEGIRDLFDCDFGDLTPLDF
Retinoic acid receptor RXR-alpha (Homo sapiens), sequence (P19793 whole entry, looked up, the tested form may be a part): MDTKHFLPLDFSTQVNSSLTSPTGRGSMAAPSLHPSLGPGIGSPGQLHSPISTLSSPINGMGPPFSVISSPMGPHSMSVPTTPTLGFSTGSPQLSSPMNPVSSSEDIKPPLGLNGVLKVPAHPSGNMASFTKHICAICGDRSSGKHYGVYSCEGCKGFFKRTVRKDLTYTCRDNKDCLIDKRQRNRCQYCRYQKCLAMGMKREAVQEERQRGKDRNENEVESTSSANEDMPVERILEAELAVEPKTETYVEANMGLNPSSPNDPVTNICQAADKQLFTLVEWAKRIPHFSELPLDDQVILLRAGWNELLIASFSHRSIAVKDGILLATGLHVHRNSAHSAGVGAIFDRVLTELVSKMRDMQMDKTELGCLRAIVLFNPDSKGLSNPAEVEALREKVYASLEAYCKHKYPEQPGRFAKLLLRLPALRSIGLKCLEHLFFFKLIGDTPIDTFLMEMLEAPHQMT
Retinoic acid receptor alpha (Homo sapiens), sequence (P10276 whole entry, looked up): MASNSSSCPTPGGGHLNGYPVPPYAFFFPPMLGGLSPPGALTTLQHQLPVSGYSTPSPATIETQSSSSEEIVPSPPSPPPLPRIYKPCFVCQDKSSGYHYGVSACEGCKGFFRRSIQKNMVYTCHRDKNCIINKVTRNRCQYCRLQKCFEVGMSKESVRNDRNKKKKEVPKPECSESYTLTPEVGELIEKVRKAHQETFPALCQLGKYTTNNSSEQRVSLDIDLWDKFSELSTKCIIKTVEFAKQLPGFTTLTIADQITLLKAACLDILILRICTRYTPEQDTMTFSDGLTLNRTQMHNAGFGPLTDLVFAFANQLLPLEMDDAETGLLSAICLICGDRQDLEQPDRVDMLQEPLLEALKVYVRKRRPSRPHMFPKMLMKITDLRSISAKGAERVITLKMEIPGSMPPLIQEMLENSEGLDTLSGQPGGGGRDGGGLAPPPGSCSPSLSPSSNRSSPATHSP
human RAR-related Orphan Receptor gamma (RORg), RORC (gene 6097), sequence (P51449 whole entry, looked up, the tested form may be a part): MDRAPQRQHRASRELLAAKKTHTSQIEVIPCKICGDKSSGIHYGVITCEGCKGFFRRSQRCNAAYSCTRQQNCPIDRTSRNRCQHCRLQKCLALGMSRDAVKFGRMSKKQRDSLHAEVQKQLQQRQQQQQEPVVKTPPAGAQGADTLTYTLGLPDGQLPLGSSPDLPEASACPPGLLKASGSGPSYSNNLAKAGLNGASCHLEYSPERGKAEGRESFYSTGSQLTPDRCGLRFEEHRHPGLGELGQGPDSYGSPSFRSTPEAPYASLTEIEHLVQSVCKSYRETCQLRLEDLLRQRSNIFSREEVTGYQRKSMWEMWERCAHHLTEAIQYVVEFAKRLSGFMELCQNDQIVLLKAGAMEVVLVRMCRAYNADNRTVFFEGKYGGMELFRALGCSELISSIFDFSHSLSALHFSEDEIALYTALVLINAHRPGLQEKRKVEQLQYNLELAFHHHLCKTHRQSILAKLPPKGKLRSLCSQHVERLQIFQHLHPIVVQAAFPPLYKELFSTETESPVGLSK

`Oc1ccc(Oc2ccccc2)cc1`: the result in assay [1] and in assay [2] was inactive.

Take `CCC[Si](OC(C)=O)(OC(C)=O)OC(C)=O`: the AC50 in assay [3] is 0.0721 µM (active); in [4], 0.0554 µM (active). Moreover, the result in assay [5], in assay [6], in assay [7], in [8], in [9] and in assay [10] was inactive. Also, the compound was classed as inactive in [11], in assay [12], in assay [13], in [14] and in assay [15].

Turning to `CCO[Si](OCC)(OCC)c1ccccc1`, the outcome in assay [16], in [2] and in assay [17] was inactive.

Consider `N#CCN(CC#N)CCN(CC#N)CC#N`, for which the call in [18] was inactive.

With `COc1cc(CNC(=O)CCCC/C=C/C(C)C)ccc1O`, the compound was classed as inactive in [3], in [4], in assay [5], in assay [6], in assay [7] and in assay [10]. Moreover, the compound was called inactive in assay [11], in assay [12], in assay [13] and in [15]. Besides, the AC50 is 4.25 µM (active) in [8], 8.5 µM (active) in assay [9] and 5.46 µM (active) in [14].

As for `COc1ccccc1Oc1c(NS(=O)(=O)c2ccc(C(C)(C)C)cc2)nc(-c2ncccn2)nc1OCCO`, the outcome in assay [3], in assay [4], in assay [5], in assay [6], in [8] and in assay [9] was inactive. In addition, the call in assay [10], in assay [11], in assay [12], in assay [13] and in assay [14] was inactive. The AC50 in assay [7] is 5.33 µM (active).

Take `Cc1ccnc(N)c1`: the result in [1], in assay [2] and in assay [19] was inactive.

As to `CC(C)C1OCCN1CCOC(=O)NCCCCCCNC(=O)OCCN1CCOC1C(C)C` (configuration not stated), the AC50 in [3] was 0.0163 µM (active). Moreover, the result in assay [4], in assay [5], in assay [6], in assay [7], in assay [8] and in [9] was inactive. Also, the call in assay [10], in assay [11], in assay [12], in assay [13], in assay [14] and in assay [15] was inactive.

Regarding `CC/C=C\CCCCCO`, the call in [16], in assay [18], in [2], in [20] and in assay [17] was inactive.

Turning to `CCCCCCOC(=O)CCCCCCCC(=O)OCCCCCC`, the compound was classed as inactive in assay [18].

Regarding `CC(=O)O[C@]1(C(C)=O)CC[C@H]2[C@@H]3C=C(C)C4=CC(=O)CC[C@]4(C)[C@H]3CC[C@@]21C`, the compound was classed as inactive in assay [19].

In the case of `Oc1ccc2c(c1)Cc1ccccc1-2`, in assay [19], the outcome was inactive.

Turning to `CNCCC(Oc1ccc(C(F)(F)F)cc1)c1ccccc1` (configuration not stated), the AC50 in [3] was 0.877 µM (active); in [4], 0.693 µM (active); in [8] it was 7.59 µM (active); in assay [9] it was 5.91 µM (active); in assay [14] it was 7.68 µM (active). In addition, the call in [19], in assay [5], in assay [6], in assay [7], in assay [10] and in assay [11] was inactive. In addition, the result in assay [12], in assay [13] and in assay [15] was inactive.
